Hit rate of the full screen: of about 48,000 compounds, about 13,000 (27%) showed an effect of 50% or more. The list shows a part of the results.
What follows are compounds tested on Wolbachia pipientis (assay: Anti-Wolbachia Cell-Based Screen). Conditions: 5 µM.
Type: functional
Parameters: scale not given: in the data most compounds retested in dose-response had high values

SMILES | Percent Effect
CCN(CC)C1(Cc2cc(-c3cccc(O)c3)on2)COC1 | -3.325%
CC(=O)c1ccc(C(=O)N(C)Cc2nc(-c3ccccn3)no2)s1 | -11.07%
CCN1C(=O)C(C)(C)c2cc(NC(=O)c3ccco3)ccc21 | -4.693%
Cc1cc(C(=O)N2CCCC(n3cncn3)C2)c(C)n1CC1CC1 (centres undefined) | 127.1%
O=C(O)C(F)(F)F.O=C([C@H]1COC[C@H]2CN(CC3CCCC3)C[C@H]21)N1CCOCC1 | -19.66%
O=C(c1cncc(N2CCC3(CCNCC3)CC2)n1)N1CCCC1 | 1.429%
CC(C)(C)c1cc(CN2CCOCC(O)C2)n[nH]1 (centres undefined) | 40.36%
COc1ccc(CNC(Cn2cncn2)c2ccccc2)cc1C (centres undefined) | -2.513%
CC(C)C(C)NC(=O)c1ncn2c1CN(C)S(=O)(=O)c1ccccc1-2.O=C(O)C(F)(F)F (centres undefined) | 211.3%
COCC1N(C(=O)Nc2ccccc2)[C@H]2CC[C@]1(O)CC2 (some centres undefined) | 103.1%
CC(C)CO[C@@H]1CC[C@H]2[C@H]1OCCN2S(=O)(=O)C1CC1 | 103.9%
Cc1nsc(NCCNS(=O)(=O)c2ccccc2)n1 | -9.26%
CC1CCCCN1C1CN(C(=O)c2sccc2S(N)(=O)=O)C1 (centres undefined) | 5.602%
CCCn1ncnc1C(C)NC(=O)CC1CCN(C(C)C)CC1 (centres undefined) | -1.645%
CN(CCN1CCOCC1)C(=O)CCc1ccc(C(F)(F)F)cc1 | -5.006%
CC(C)CS(=O)(=O)N1C[C@H]2C[C@H](C(=O)N3CCCC3)[C@@H](C1)O2 | 109.6%
Cc1nccc(C2CN(C(=O)c3cncnc3)C2)n1 | 123.7%
Cc1ncccc1OC1(C(=O)NCCc2ccccn2)CCNCC1 | -3.101%
CCCS(=O)(=O)N1CCC2(CCC(=O)N(Cc3ccccc3)C2)CC1 | -5.429%
CCn1c(C)nnc1SCCNc1nc(C)nc2ncccc12 | -6.645%
COc1ccccc1-n1nc(CC(C)C)nc1CSc1nnc(N)s1 | 106.5%
Cc1ccc2c(c1)OCCN2C(=O)c1ccc(=O)n(C)c1 | 10.97%
Cn1ccnc1CN1CCN(CCOc2ccccc2C#N)CC1 | -0.4037%
O=C(c1cnc2c(cnn2C2CCCC2)c1)N1CCCSCC1 | 112.1%
CCN(C(=O)CCn1cccn1)C1CC1 | 0.4672%

SMILES | Percent Effect
CC(C)c1nc2n(n1)CC(NCc1nnc(-c3ccco3)o1)CC2 (centres undefined) | -6.468%
CC(C)Oc1ncccc1CNC(=O)NC1CCOc2ccccc21 (centres undefined) | 99.58%
Cc1nc(C)n(CC(C)C(=O)N2CCC(N3CCC(O)CC3)CC2)n1 (centres undefined) | -19.51%
C=C(C)CN(CC)S(=O)(=O)c1c(F)cc(NC(C)=O)cc1F | 26.08%
CC(C)NC(=O)N1CCOC2(CCCN(c3cccc(C#N)c3)C2)C1 (centres undefined) | -9.45%
CCN(Cc1ccc2c(c1)OCO2)C(=O)NCc1nc(C)cs1 | -7.212%
CC(C)Cc1nc(CS(C)(=O)=O)n(-c2ccccn2)n1 | -36.43%
c1cnn(C2CN(CCCOc3ccc4c(c3)OCO4)C2)c1 | -8.072%
CS(=O)(=O)N1C[C@H]2CN(CC3CC3)C(=O)[C@H]2C1 | 101.9%
CC(C)CN1CC[C@@H]2[C@@H]1CCN2C(=O)N1CCCC1.O=C(O)C(F)(F)F | -1.369%
CN(CC1=CCCN(CCc2ccccn2)C1)C(=O)c1ccco1 | 0.7414%
O=C(CCc1cscn1)N1CCCC(c2ccn[nH]2)C1 (centres undefined) | -4.951%
CCc1nccn1C1CCCN(C(=O)CCc2nc(C(C)C)no2)C1 (centres undefined) | 1.838%
Cn1cc(Cl)cc1C(=O)N1CCCN(Cc2cccs2)CC1 | 6.765%
Cn1ccnc1CN1CCC(CCC(=O)Nc2ccccc2Cl)CC1 | 11.71%
O=C(CN1CCOCC1)N1CCC2(CCCN(C3CCOCC3)C2=O)C1 (centres undefined) | 102.1%
O=S1(=O)NCC2(CCCN(Cc3cccnc3)C2)Oc2ncccc21 (centres undefined) | 131.9%
CCOCCNCC1CCN(CCO)CC1 | -14.57%
CC(NC(=O)CNCCn1cccn1)c1ccc2c(c1)OCCO2 (centres undefined) | -2.168%
FC(F)(F)c1ccccc1CCC1CCCN(Cc2cscn2)C1 (centres undefined) | 15.59%
O=C(CO[C@@H]1CC[C@H]2[C@H]1OCCN2Cc1ccccn1)N1CCCC1.O=C(O)C(F)(F)F.O=C(O)C(F)(F)F | -4.207%
CC(CN1CCOCC1)NCc1nncn1C1CCCCC1 (centres undefined) | -12.38%
Cc1ccc(N2CCCC(NCC(=O)Nc3cc(C)nn3C)C2)nn1 (centres undefined) | 95.11%
CCN(CC)C(=O)Cn1nc(C(C)C)c2cnn(C(C)(C)C)c2c1=O | 8.022%
